Test results: ChEMBL document CHEMBL1157539, “Thousands of chemical starting points for antimalarial lead identification” (Nature, 2010)
Where “and” joins values, the source holds several entries; their conditions need not be identical. Equal entries are not always repeated.

Tested on: Plasmodium falciparum
Assay: GSK_TCMDC: Inhibition of Plasmodium falciparum Dd2 in whole red blood cells, using parasite LDH activity as an index of growth. Test compounds present at 2uM
Format: functional

SMILES	Inhibition
Cc1[nH]c2ccccc2c1C1=CCN(CCN2CCCc3c(Br)cccc3C2=O)CC1	90%
Cl.Fc1ccc2[nH]cc(CCN3CCC(CNCc4ccccc4)CC3)c2c1	94%
CN(c1cc(NC(=O)c2cccs2)ccn1)C1CCN(Cc2cccc(C#N)c2)CC1.O=C(O)C(F)(F)F	69%
CCCCC/C=C/C(=O)NC1CCC(CN2CCC(c3c[nH]c4ccccc34)CC2)CC1 (centres undefined)	11%
CN(C)CCC(=O)c1ccccc1.Cl	5%
CC(=O)C1(c2ccccc2)CCN(CCC2(c3ccc(Cl)c(Cl)c3)CN(C(=O)C3CCCC3)CCO2)CC1 (centres undefined)	70%
CN(CC(=O)N1CCN(S(=O)(=O)c2cccc(Cl)c2)CC1CN1CCCC1)c1ccc(Cl)c(Cl)c1 (centres undefined)	32%
COc1ccc(O)c(CN2CCN(c3cc(C)ccc3C)CC2)c1	86%
COc1ccc(C(=O)C2CC2CN2CC=C(c3c[nH]c4ccccc34)CC2)cc1 (centres undefined)	89%
COc1ccc(C=CC(=O)NC2CCC(CN3CCC(c4c[nH]c5ccccc45)CC3)CC2)cc1OC (centres undefined)	85% and 72%
CC(=O)C1(c2ccccc2)CCN(CCC2(c3ccc(Cl)c(Cl)c3)CN(C(=O)C3CCCCC3)CCO2)CC1 (centres undefined)	99%
O=c1n[n+](C2CCCCC2)[n-]o1	82%
O=C(NCCC1CCN(CCc2c[nH]c3ccccc23)CC1)Nc1ccc(Cl)c(Cl)c1	5%
O=C(/C=C/c1cccs1)NC1CCC(CN2CCC(c3c[nH]c4ccccc34)CC2)CC1 (centres undefined)	29%
Cc1c(C)c2c(c(C)c1O)CC[C@](C)(C(=O)NC1CCC(CN3CCC(c4c[nH]c5ccccc45)CC3)CC1)O2 (some centres undefined)	98% and 48%
CCN(Cc1ccccc1)CC(O)c1ccc(Cl)c(Cl)c1.Cl (centres undefined)	71%
CCOC(C(=O)OCC1CCCN1C)(c1ccccc1)c1ccccc1 (centres undefined)	3%
C=CCOc1ccccc1CNCC(O)c1cccc(C(F)(F)F)c1 (centres undefined)	98%
CC(Cc1ccc(OCc2ccccc2)c(Cl)c1)NCC(O)c1cccc(C(F)(F)F)c1 (centres undefined)	95%
O=C(/C=C/c1ccc(Cl)c(Cl)c1)NCc1ccc(CN2CCC(c3c[nH]c4ccccc34)CC2)cc1	86%

SMILES	Inhibition
O=C(NC1CCC(CN2CCC(c3c[nH]c4ccccc34)CC2)CC1)c1ccc(-c2cc(C(F)(F)F)ccc2Cl)o1 (centres undefined)	34%
CC[C@H]1CN2CC[C@H]1C[C@@H]2[C@@H](O)c1ccnc2ccccc12	20%
COC(=O)c1ccc(C[C@@H](C)NC[C@H](O)c2cccc(C(F)(F)F)c2)cc1.Cl	93%
CC[C@H]1CN2CC[C@H]1C[C@H]2[C@H](O)c1cc(-c2ccc(Cl)c(Cl)c2)nc2ccc(OC)cc12.Cl	99%
O=C(/C=C/c1ccc(Cl)c(Cl)c1)N1CCC2CC(N3CCC(c4c[nH]c5ccccc45)CC3)CCC2C1 (centres undefined)	99%
CC(C)(C)c1ccc(Cn2nc(C(=O)N3CCN(C(=O)C4CCCO4)CC3)c3ccccc32)cc1 (centres undefined)	83%
CC[C@H]1CN2CC[C@H]1C[C@H]2[C@H](O)c1cc(-c2cccc(Cl)c2)nc2ccc(OC)cc12.Cl	99%
Br.COC(=O)C(C)(C)c1ccc(CC(C)NCC(O)c2cccc(C(F)(F)F)c2)cc1 (centres undefined)	98%
CC[C@H]1CN2CC[C@H]1C[C@H]2[C@H](O)c1cc(N2CCCC(CO)C2)nc2ccc(OC)cc12 (some centres undefined)	99%
COc1cccc(C2(NC[C@@H](O)[C@H](Cc3ccccc3)NC(=O)c3ccccc3)CCCCC2)c1	67%
Brc1cnc(NC2=NCCN2)c(Br)c1.Cl	0%
O=C(/C=C/c1ccc([N+](=O)[O-])cc1)NC1CCC(CN2CCC(c3c[nH]c4ccccc34)CC2)CC1 (centres undefined)	61% and 81%
O=C(NC1CCC(CN2CCC(c3c[nH]c4ccccc34)CC2)CC1)c1cc(-c2ccccc2Cl)oc1C(F)(F)F (centres undefined)	7%
CC[C@H]1CN2CC[C@H]1C[C@H]2[C@H](O)c1cc(/C=C/c2ccc(F)cc2)nc2ccc(OC)cc12.Cl	99%
Cc1ccc(CC(C)NC[C@H](O)c2cccc(Cl)c2)cc1 (some centres undefined)	64%
CC(=O)N(Cc1ccccc1-c1cccc(CNCCc2ccccc2)c1)C1CCN(Cc2ccccc2)CC1.O=C(O)C(F)(F)F	30%
C=C[C@H]1CN2CC[C@H]1C[C@H]2[C@H](O)c1cc(-c2ccc(Cl)cc2)nc2ccc(OC)cc12.Cl	98%
CCCc1c(C(=O)NC2CCC(CN3CCC(c4c[nH]c5ccccc45)CC3)CC2)cnn1-c1ccc(Cl)cc1 (centres undefined)	37%
CC(Cc1ccc(NC(=O)CCCc2ccccc2)cc1)NCCc1cccc(Cl)c1.Cl (centres undefined)	3%
